Structures are written as SMILES. “And” between values parts separate entries of the source, which are not always exact repeats. Equal values may be shown once. Inconclusive results are not listed. Entries that show only a call come without a potency. The source made the active and inactive calls. Calls come from the whole dose curve; as a rule, active = well fitted curve in the direction sought with a large enough effect; inconclusive = small, poorly fitted or top-dose-only effect, or another doubt; inactive = no such curve, though single readings can be large; an effect the other way counts as inactive or inconclusive.
Potency is the fitted concentration of half-maximal effect.

Glutathione peroxidase 1 (Homo sapiens), sequence (P07203 whole entry, looked up): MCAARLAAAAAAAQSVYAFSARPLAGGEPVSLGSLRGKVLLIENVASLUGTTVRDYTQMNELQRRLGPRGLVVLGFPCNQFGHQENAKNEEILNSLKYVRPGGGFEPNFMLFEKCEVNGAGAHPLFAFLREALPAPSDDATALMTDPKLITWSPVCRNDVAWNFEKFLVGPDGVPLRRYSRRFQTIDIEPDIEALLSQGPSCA

Test system in one assay: not listed separately
As to the kind of experiment: Primary qHTS for inhibitors of nuclear receptor binding SET domain protein 2 (NSD2) in an RCH-ACV wild type WT cells (2C) (AID 1645877). Note: nearly all actives have a fitted effect of over 70% in size. The note with it: RCH-ACV (leukaemia line) NSD2 WT (2C) viability, CellTiter-Glo, 72 h; series mostly up to 44.9 µM.
On to `CC(C)n1cnc2c(Nc3cccc(Cl)c3)nc(NCCO)nc21`, for which the Potency was 8.17 µM (active).

On to `Cc1c(C(=O)NCCCO)cnn1-c1nc(-c2cccc(C(F)(F)F)c2)cs1`, for which the Potency is 25.8 µM (active).

For `C[C@@H](O[C@H]1OCCN(Cc2n[nH]nc2CN(C)C)[C@H]1c1ccc(F)cc1)c1cc(C(F)(F)F)cc(C(F)(F)F)c1`, the Potency was 14.5 µM (active).

As for `CC[C@H](C)[C@H]1O[C@]2(CC[C@@H]1C)C[C@@H]1C[C@@H](C/C=C(\C)[C@@H](O[C@H]3C[C@H](OC)[C@@H](O[C@H]4C[C@H](OC)[C@@H](O)[C@H](C)O4)[C@H](C)O3)[C@@H](C)/C=C/C=C3\CO[C@@H]4[C@H](O)C(C)=C[C@@H](C(=O)O1)[C@]34O)O2`, the Potency was 9.16 µM (active).

As to `CCC(=O)Nc1cccc(Oc2nc(Nc3ccc(N4CCN(C)CC4)cc3OC)ncc2Cl)c1`, the Potency is 14.5 µM (active).

`COc1cc2nc(-c3cc(F)ccc3O)nc(N[C@@H]3CNC[C@H]3C(C)(C)O)c2cc1OC`: the Potency was 4.09 µM (active) and 1.66 µM (active).

As for `Cc1cc(CN)cc(C)c1NC(=O)c1ccc(-c2cc(Cl)ccc2Cl)o1`, the Potency is 9.16 µM (active).

For `c1ccc(-c2cnc(Nc3ccc(OCCN4CCCC4)cc3)s2)cc1`, the Potency is 9.16 µM (active).

For `C=C1C(=O)O[C@@H]2/C=C(/C)CC3C=C(C[C@H](OC(=O)/C(C)=C\C)[C@@H]12)C(=O)O3` (stereo partly drawn), the Potency was 3.58 µM (active).

With `CC1(C)SC2C(NC(=O)[C@H](NC(=O)N3CCNC3=O)c3ccccc3)C(=O)N2C1C(=O)O` (stereo partly drawn), the Potency entry was “inactive”.

Take `CC1(C)SC2C(NC(=O)[C@H](C(=O)O)c3ccsc3)C(=O)N2C1C(=O)O` (stereo partly drawn): the Potency result was “inactive”.

For the compound `COc1ccc(-c2nc(-c3cc(C(F)(F)F)cc(C(F)(F)F)c3)n(Cc3ccc(C(N)=O)cc3)c2-c2ccc(OC)cc2)cc1`, the Potency entry is “inactive”.

Regarding `Fc1ccccc1CNCc1ccc(-c2ccnc3[nH]ccc23)cc1`, the Potency was 11.5 µM (active).

Regarding `CCCCc1nc(C)c(CC(=S)N(C)C)c(=O)n1Cc1ccc(-c2ccccc2-c2nn[nH]n2)cc1`, the Potency result is “inactive”.

As to `CNc1nc(-c2ccc3c(N)n[nH]c3c2)cc(N2CC(C(=O)NC3CCCCC3)CCC2C)n1` (stereo not drawn), the Potency is 1.15 µM (active).

With `CCOC(=O)CCC(=O)O[C@H]1[C@H](O[C@@H]2[C@@H](C)[C@H](O[C@H]3C[C@@](C)(OC)[C@@H](O)[C@H](C)O3)[C@@H](C)C(=O)O[C@H](CC)[C@@](C)(O)[C@H](O)[C@@H](C)C(=O)[C@H](C)CC2(C)O)O[C@H](C)C[C@@H]1N(C)C` (stereo partly drawn), the Potency result is “inactive”.

`COc1cc(-c2cc(-c3cccc(O)c3)cnc2N)cc(OC)c1OC`: the Potency was 12.9 µM (active).

In the case of `C=C1C(=O)O[C@@H]2C[C@@H](C)[C@]34C[C@]5(C(=O)O[C@H]6CC(C)=C([C@H](C)CCCO)[C@H](OC(=O)C(C)CC)[C@H]65)[C@@H](C(C)=C3C[C@@H]12)[C@H]4OC(C)=O` (stereo partly drawn), the Potency was 1.53 µM (active).

Turning to `CC(=O)Nc1ccc(C(=O)Nc2ccccc2N)cc1`, the Potency was 2.82 µM (active) and 3.72 µM (active).

For `C[C@H](NC(=O)C(C)(C)Oc1ccc(C(F)(F)F)cn1)[C@@H](Cc1ccc(Cl)cc1)c1cccc(C#N)c1`, the Potency was 20.5 µM (active).

For the compound `CN(C)CC(=O)Nc1ccc2[nH]c(=O)c3ccccc3c2c1`, the Potency was 23 µM (active).

In the case of `C[C@@H](CN1CCC(n2c(=O)[nH]c3cc(Cl)ccc32)CC1)NC(=O)c1ccc2ccccc2c1`, the Potency is 16.3 µM (active).

Take `CC(C)c1ccc(NC(=O)C(c2ccccc2)N(C)C(=O)Cc2c[nH]c3ccccc23)cc1` (stereo not drawn): the Potency is 20.5 µM (active).

Consider `CCCCC(=O)N(Cc1ccc(-c2ccccc2-c2nn[nH]n2)cc1)C(C(=O)O)C(C)C` (stereo not drawn), for which the Potency result is “inactive”.

As for `CCCCc1nc(Cl)c(CO)n1Cc1ccc(-c2ccccc2-c2nnn[nH]2)cc1`, the Potency entry is “inactive”.

As for `COc1ccc2c(c1)CN(C(=O)CCN1CCC(Cc3ccccc3)CC1)CCS2`, the Potency is 10 µM (active).

With `C=C1C(=O)O[C@@H]2[C@H]1[C@H](O)C[C@]1(C)[C@@H](O)CC=C(C)[C@@H]21`, the Potency was 7.28 µM (active).

Regarding `CCNC(=O)[C@@H]1CCCN1C(=O)[C@H](CCCN=C(N)N)NC(=O)[C@H](CC(C)C)NC(=O)[C@@H](CC(C)C)NC(=O)[C@H](Cc1ccc(O)cc1)NC(=O)[C@H](CO)NC(=O)[C@H](Cc1c[nH]c2ccccc12)NC(=O)[C@H](Cc1cnc[nH]1)NC(=O)[C@@H]1CCC(=O)N1`, the Potency result is “inactive”.

On to `COc1ccc(C2(CNC(=O)[C@](C)(Cc3c[nH]c4ccccc34)NC(=O)Nc3ccc([N+](=O)[O-])cc3)CCCCC2)nc1`, for which the Potency was 20.5 µM (active).

Turning to `CCN(CC)Cc1cccc(/C=C/c2nc3ccc(F)cc3c(=O)n2-c2ccccc2Cl)n1`, the Potency is 12.9 µM (active).

`C=C(C(=O)O)C1CC2=C(C)C(=O)CC2C(C)CC1O` (stereo not drawn): the Potency was 5.78 µM (active).

In a further assay the target is Glutathione peroxidase 1 (Homo sapiens) (UniProt P07203). Kind of assay: Primary qHTS Assay for Inhibitors of Recombinant Selenoprotein Glutathione Peroxidase 1 (GPX1) (AID 1845191). Note: nearly all actives have a fitted effect of over 65% in size. The note with it: recombinant GPX1, GR-coupled NADPH fluorescence, 15 min; series mostly up to 48.8 µM. Put shortly:
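GR-coupled readout: NADPH consumption tracked by fluorescence, ex 340/em 450 nm, at t=0 and after 15 min at RT. Final mix 10 nM GPX1, 1 mM GSH, 0.5 mM CHP, 0.5 mM NADPH, 100 nM GR, 0.01% BSA, following 30 min enzyme–compound preincubation.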
Take `CC(C)n1cnc2c(Nc3cccc(Cl)c3)nc(NCCO)nc21`: the Potency entry is “inactive”.

For `Cc1c(C(=O)NCCCO)cnn1-c1nc(-c2cccc(C(F)(F)F)c2)cs1`, the Potency entry is “inactive”.

`COc1cccc(NC[C@@H](O)Cn2c3ccc(Br)cc3c3cc(Br)ccc32)c1`: the Potency entry was “inactive”.

`C[C@@H](O[C@H]1OCCN(Cc2n[nH]nc2CN(C)C)[C@H]1c1ccc(F)cc1)c1cc(C(F)(F)F)cc(C(F)(F)F)c1`: the Potency entry is “inactive”.

`CCC(=O)Nc1cccc(Oc2nc(Nc3ccc(N4CCN(C)CC4)cc3OC)ncc2Cl)c1`: the Potency result is “inactive”.

As for `COc1cc2nc(-c3cc(F)ccc3O)nc(N[C@@H]3CNC[C@H]3C(C)(C)O)c2cc1OC`, the Potency result was “inactive”.

On to `Cc1cc(CN)cc(C)c1NC(=O)c1ccc(-c2cc(Cl)ccc2Cl)o1`, for which the Potency entry was “inactive”.

For the compound `c1ccc(-c2cnc(Nc3ccc(OCCN4CCCC4)cc3)s2)cc1`, the Potency result was “inactive”.

As for `C=C1C(=O)O[C@@H]2/C=C(/C)CC3C=C(C[C@H](OC(=O)/C(C)=C\C)[C@@H]12)C(=O)O3` (stereo partly drawn), the Potency entry was “inactive”.

In the case of `CC1(C)SC2C(NC(=O)[C@H](NC(=O)N3CCNC3=O)c3ccccc3)C(=O)N2C1C(=O)O` (stereo partly drawn), the Potency result is “inactive”.

As for `COc1ccc(-c2nc(-c3cc(C(F)(F)F)cc(C(F)(F)F)c3)n(Cc3ccc(C(N)=O)cc3)c2-c2ccc(OC)cc2)cc1`, the Potency entry is “inactive”.

Take `Fc1ccccc1CNCc1ccc(-c2ccnc3[nH]ccc23)cc1`: the Potency is 25.5 µM (active).

Turning to `CO[C@@H]1[C@@H](O[C@H]2O[C@@H](C)[C@H](O[C@@H]3C[C@](C)(O)[C@H](O)[C@@H](C)O3)[C@@H](N(C)C)[C@@H]2O)[C@@H](CC=O)C[C@@H](C)[C@@H](O[C@H]2CC[C@H](N(C)C)[C@H](C)O2)/C=C/C=C/C[C@@H](C)OC(=O)C[C@H]1O`, the Potency result was “inactive”.

As for `CNc1nc(-c2ccc3c(N)n[nH]c3c2)cc(N2CC(C(=O)NC3CCCCC3)CCC2C)n1` (stereo not drawn), the Potency entry is “inactive”.

With `CCOC(=O)CCC(=O)O[C@H]1[C@H](O[C@@H]2[C@@H](C)[C@H](O[C@H]3C[C@@](C)(OC)[C@@H](O)[C@H](C)O3)[C@@H](C)C(=O)O[C@H](CC)[C@@](C)(O)[C@H](O)[C@@H](C)C(=O)[C@H](C)CC2(C)O)O[C@H](C)C[C@@H]1N(C)C` (stereo partly drawn), the Potency result is “inactive”.

Consider `COc1cc(-c2cc(-c3cccc(O)c3)cnc2N)cc(OC)c1OC`, for which the Potency entry is “inactive”.

Turning to `C=C1C(=O)O[C@@H]2C[C@@H](C)[C@]34C[C@]5(C(=O)O[C@H]6CC(C)=C([C@H](C)CCCO)[C@H](OC(=O)C(C)CC)[C@H]65)[C@@H](C(C)=C3C[C@@H]12)[C@H]4OC(C)=O` (stereo partly drawn), the Potency entry is “inactive”.

`CC(=O)Nc1ccc(C(=O)Nc2ccccc2N)cc1`: the Potency result is “inactive”.

As for `C[C@H](NC(=O)C(C)(C)Oc1ccc(C(F)(F)F)cn1)[C@@H](Cc1ccc(Cl)cc1)c1cccc(C#N)c1`, the Potency result was “inactive”.

As for `CC(CCC1(O)OC2CC3C4CC=C5CC(O[C@@H]6O[C@H](CO)[C@@H](O[C@@H]7O[C@H](CO)[C@@H](O)[C@H](O)[C@H]7O)[C@H](O)[C@H]6O[C@@H]6O[C@@H](C)[C@H](O)[C@@H](O)[C@H]6O)CCC5(C)C4CCC3(C)C2C1C)CO[C@@H]1O[C@H](CO)[C@@H](O)[C@H](O)[C@H]1O` (stereo partly drawn), the Potency entry was “inactive”.

Consider `C[C@@H](CN1CCC(n2c(=O)[nH]c3cc(Cl)ccc32)CC1)NC(=O)c1ccc2ccccc2c1`, for which the Potency result is “inactive”.

In the case of `CC(C)c1ccc(NC(=O)C(c2ccccc2)N(C)C(=O)Cc2c[nH]c3ccccc23)cc1` (stereo not drawn), the Potency entry is “inactive”.

In the case of `COc1ccc2c(c1)CN(C(=O)CCN1CCC(Cc3ccccc3)CC1)CCS2`, the Potency result was “inactive”.

As to `C=C1C(=O)O[C@@H]2[C@H]1[C@H](O)C[C@]1(C)[C@@H](O)CC=C(C)[C@@H]21`, the Potency result is “inactive”.

For `COc1ccc(C2(CNC(=O)[C@](C)(Cc3c[nH]c4ccccc34)NC(=O)Nc3ccc([N+](=O)[O-])cc3)CCCCC2)nc1`, the Potency entry is “inactive”.

`CCN(CC)Cc1cccc(/C=C/c2nc3ccc(F)cc3c(=O)n2-c2ccccc2Cl)n1`: the Potency entry was “inactive”.

`C=C(C(=O)O)C1CC2=C(C)C(=O)CC2C(C)CC1O` (stereo not drawn): the Potency result is “inactive”.

Values taken from PubChem BioAssay (NCATS).
